Test results taken from PubChem BioAssay (Tox21).
Records with an inconclusive call do not appear. Calls of active or inactive are those of the source. Unless noted, the call rests on the fitted dose curve; in most records, active means well fitted curve in the direction sought with a large enough effect in the repeat runs; inconclusive means weak or mixed curves; inactive means no such curve, though single readings can be large; an effect the other way counts as inactive or inconclusive.

Tests used:
[1] = target: Androgen receptor (Homo sapiens) (UniProt P10275); test: qHTS assay to identify small molecule agonists of the androgen receptor (AR) signaling pathway using the MDA cell line (AID 743040; further: nearly all actives have a fitted effect of over 20% in size)
How it was run: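 Luciferase read-out, ONE-Glo, 30 min RT. Cells: MDA-kb2 AR-luc, MMTV promoter with AR and GR response elements. Compound exposure 16 h, 37C, 0% CO2, after 5 h pre-incubation. qHTS agonist mode.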

[2] = target: Androgen receptor (Homo sapiens) (UniProt P10275); test: qHTS assay to identify small molecule antagonists of the androgen receptor (AR) signaling pathway using the MDA cell line (AID 743042; further: nearly all actives have a fitted effect of over 55% in size)
How it was run: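 MDA-kb2 breast carcinoma cells carrying MMTV-luciferase (AR/GR responsive) were co-treated with compounds and the agonist R1881 for 16 h at 37C. Inhibition read as ONE-Glo luminescence; CellTiter-Fluor fluorescence measured in parallel for cytotoxicity.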

[3] = qHTS assay to identify small molecule antagonists of the thyroid receptor (TR) signaling pathway - cell viability counter screen (AID 743064); further: nearly all actives have a fitted effect of over 50% in size
How it was run: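 Fluorescence from CellTiter-Fluor, added after 23.5 h exposure at 37 °C, reported viability of GH3.TRE-Luc cells co-treated with compound and 1 nM T3. Measured in the same wells as the luciferase TR readout.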

[4] = qHTS assay to identify small molecule antagonists of the thyroid receptor (TR) signaling pathway (AID 743065); further: series mostly up to about 70 µM; nearly all actives have a fitted effect of over 55% in size
How it was run: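 GH3.TRE-Luc rat pituitary cells (two TREs driving luciferase) were dosed with compound, then stimulated with 1 nM T3 (final) for 23.5 h at 37 C. ONE-Glo luminescence was the read-out, with CellTiter-Fluor fluorescence as the cytotoxicity counter-screen.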

[5] = system: thyroid hormone receptor (rat, GH3 cells); test: qHTS assay to identify small molecule agonists of the thyroid receptor (TR) signaling pathway (AID 743066; calls by dose curve)
[6] = target: Estrogen receptor (Homo sapiens) (UniProt P03372); test: qHTS assay to identify small molecule antagonists of the estrogen receptor alpha (ER-alpha) signaling pathway (AID 743069; active means well fitted curve in the direction sought with a large enough effect in the signal ratio in the repeat runs, not every such curve was filed as active; the % refers to the signal ratio)
How it was run: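 Beta-lactamase FRET fluorescence is read after 2 hr at room temperature with LiveBLAzer B/G substrate. Before that, ER-alpha-bla HEK293 cells sit 4 hr after plating, then receive compound plus 17beta-estradiol and incubate 18 hr at 37C.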

[7] = qHTS assay to identify small molecule antagonists of the estrogen receptor alpha (ER-alpha) signaling pathway - cell viability counter screen (AID 743074; calls by dose curve;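 further: HEK293 cells carrying ER-alpha-UAS-bla reporter stimulated with 17beta-estradiol; nearly all actives have a fitted effect of over 45% in size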)
[8] = target: Estrogen receptor (Homo sapiens) (UniProt P03372); test: qHTS assay to identify small molecule agonists of the estrogen receptor alpha (ER-alpha) signaling pathway (AID 743075; calls by dose curve;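 further: HEK293 GripTite cells with ER-alpha and UAS-driven beta-lactamase reporter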)
[9] = target: Estrogen receptor (Homo sapiens) (UniProt P03372); test: qHTS assay to identify small molecule agonists of the estrogen receptor alpha (ER-alpha) signaling pathway using the BG1 cell line (AID 743079); further: nearly all actives have a fitted effect of over 20% in size
[10] = qHTS assay to identify small molecule antagonists of the estrogen receptor alpha (ER-alpha) signaling pathway using the BG1 cell line (AID 743080; calls by dose curve; further: series mostly up to about 70 µM; nearly all actives have a fitted effect of over 25% in size)
How it was run: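 Antagonist mode: compounds in DMSO were pinned onto BG1-Luc-4E2 cells alongside 17beta-estradiol agonist, incubated 21.5 h, and ERE-driven luciferase measured with ONE-Glo. Cytotoxicity was multiplexed using CellTiter-Fluor fluorescence.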

[11] = qHTS assay to identify small molecule antagonists of the estrogen receptor alpha (ER-alpha) signaling pathway using the BG1 cell line - cell viability counter screen (AID 743081);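 further: compound given together with 17beta-estradiol as the ER stimulus; series mostly up to about 70 µM; nearly all actives have a fitted effect of over 45% in size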
Aromatase (Homo sapiens) = Aromatase (Homo sapiens) (UniProt P11511); test: qHTS assay to identify aromatase inhibitors (AID 743083); further: series mostly up to about 70 µM; nearly all actives have a fitted effect of over 55% in size
[12] = qHTS assay to identify aromatase inhibitors - cell viability counter screen (AID 743084);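 further: cells stimulated with testosterone during compound exposure; nearly all actives have a fitted effect of over 55% in size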
[13] = target: Aryl hydrocarbon receptor (Homo sapiens) (UniProt P35869); test: qHTS assay to identify small molecule that activate the aryl hydrocarbon receptor (AhR) signaling pathway (AID 743085);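 further: HG2L7.5c1 human HepG2 liver cells with stably integrated DRE-driven firefly reporter; series mostly up to about 70 µM; nearly all actives have a fitted effect of over 15% in size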
How it was run: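 Cell line HG2L7.5c1 (human hepatoma, 20× DRE-luc). Plated, 5 h 37C, compound/DMSO added, 24 h 37C. CellTiter-Fluor 30 min 37C → fluorescence; then ONE-Glo 30 min RT → luminescence.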

[14] = qHTS assay to identify small molecule that activate the aryl hydrocarbon receptor (AhR) signaling pathway - cell viability counter screen (AID 743086);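 further: HepG2 liver cells carrying the AhR DRE luciferase reporter; series mostly up to about 70 µM; nearly all actives have a fitted effect of over 45% in size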
How it was run: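 HepG2-AhR-luc (HG2L7.5c1) cells, 4000/well, treated 24 h at 37 C with compound; viability measured as CellTiter-Fluor fluorescence after 30 min in the same wells as the luciferase read.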

[15] = qHTS assay to identify small molecule antagonists of the estrogen related receptor (ERR) signaling pathway - cell viability counter screen (AID 1224818);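 further: series mostly up to about 46 µM; viability measured after 17.5 h of compound exposure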
How it was run: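 Quantitative high-throughput viability counter screen in ERR cells. Compounds (DMSO) incubated 17.5 h at 37 C; read-out was CellTiter-Fluor fluorescence.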

[16] = qHTS assay to identify small molecule antagonists of the estrogen related receptor (ERR) signaling pathway (AID 1224819;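 further: luminescence from an ERR-driven luciferase reporter measured with One-Glo reagent; series mostly up to about 46 µM; nearly all actives have a fitted effect of over 50% in size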)
How it was run: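 ERR reporter cell line (NTP) plated at 2,000 cells/well, settled 6 h at 37C/5% CO2, then exposed to LOPAC compounds for 18 h at 37C. One-Glo luciferase luminescence read after 30 min at room temperature.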

[17] = qHTS assay to identify small molecule agonists of the estrogen related receptor (ERR) signaling pathway (AID 1224820)
How it was run: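 Luminescence readout (One-Glo, 30 min RT) from NTP-supplied ERR cell line exposed to compounds for 18 h at 37 C. Cells seeded 2,000 per well and pre-incubated 6 h before pin-tool compound transfer.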

[18] = system: estrogen-related receptor alpha (ERRalpha) with PGC-1alpha coactivator, human; test: qHTS assay to identify small molecule antagonists of the estrogen related receptor signaling pathway with the pleiotropic PPARgamma coactivator (PGC) (AID 1224821; calls by dose curve;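 further: series mostly up to about 46 µM; lower luminescence signal means antagonism of PGC/ERR signalling; nearly all actives have a fitted effect of over 50% in size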)
How it was run: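 PGC/ERR reporter cells; 6 h pre-incubation 37 C/5% CO2; pin-tool compound in DMSO, 18 h 37 C; One-Glo added, 30 min RT; luminescence read. qHTS antagonist mode.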

[19] = qHTS assay to identify small molecule antagonists of the estrogen related receptor signaling pathway with the pleiotropic PPARgamma coactivator (PGC) cell viability counter screen (AID 1224822; further: series mostly up to about 46 µM)
How it was run: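 Cytotoxicity in the PGC/ERR cell line is assessed with CellTiter-Fluor, read as fluorescence intensity 30 min after reagent addition, following 17.5 h compound treatment at 37 C.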

[20] = qHTS assay to identify small molecule agonists of the estrogen related receptor signaling pathway with the pleiotropic PPARgamma coactivator (PGC) (AID 1224823)
How it was run: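 Luminescence readout (One-Glo, 30 min RT) from PGC/ERR cell line treated 18 h at 37 C with pin-tool-delivered DMSO compound solutions; cells plated 6 h before dosing. Quantitative HTS format.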

[21] = target: Nuclear receptor subfamily 1 group I member 2 (Rattus norvegicus) (UniProt Q9R1A7); test: Rat pregnane X receptor (rPXR) activation by small molecules, qHTS assay (AID 1346983); details: rPXR luciferase reporter cells, One-Glo luminescence, 24 h; max activation: active compounds read high; further: nearly all actives have a fitted effect of over 20% in size
How it was run: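 Cell-based rPXR activation assay: rPXR cells, 2,000 per well, rested 5hr at 37 C, then exposed to compounds in DMSO for 24 hr at 37 C. Luciferase activity read by One-Glo luminescence after 30 min at room temperature.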

[22] = target: Nuclear receptor subfamily 1 group I member 2 (Homo sapiens) (UniProt O75469); test: CYP3A4 induction through human pregnane X receptor (PXR) by small molecules, qHTS assay (AID 1346984); further: nearly all actives have a fitted effect of over 40% in size
How it was run: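 Induction measured in HepG2-based DPX-2 cells co-expressing human PXR and a CYP3A4 promoter-driven luciferase. After a 24-hour compound exposure, cells received CYP3A4 luciferin substrate at 3uM final for 3 hours, and light output was then recorded.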

[23] = target: Nuclear receptor subfamily 1 group I member 2 (Homo sapiens) (UniProt O75469); test: Human pregnane X receptor (PXR) activation by small molecules, qHTS assay (AID 1346985); further: nearly all actives have a fitted effect of over 40% in size
How it was run: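 DPX-2 cells (HepG2 co-transfected with a PXR response element and a CYP3A4-promoter luciferase construct) were seeded at 2,000 per well, rested 5 hr at 37C, then exposed to DMSO-dissolved compounds for 24 hr. Activation was read as luciferase luminescence.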
On the % scale 0 is the no-effect control and ±100 the full control effect.

Estrogen receptor (Homo sapiens), sequence (P03372 whole entry, looked up): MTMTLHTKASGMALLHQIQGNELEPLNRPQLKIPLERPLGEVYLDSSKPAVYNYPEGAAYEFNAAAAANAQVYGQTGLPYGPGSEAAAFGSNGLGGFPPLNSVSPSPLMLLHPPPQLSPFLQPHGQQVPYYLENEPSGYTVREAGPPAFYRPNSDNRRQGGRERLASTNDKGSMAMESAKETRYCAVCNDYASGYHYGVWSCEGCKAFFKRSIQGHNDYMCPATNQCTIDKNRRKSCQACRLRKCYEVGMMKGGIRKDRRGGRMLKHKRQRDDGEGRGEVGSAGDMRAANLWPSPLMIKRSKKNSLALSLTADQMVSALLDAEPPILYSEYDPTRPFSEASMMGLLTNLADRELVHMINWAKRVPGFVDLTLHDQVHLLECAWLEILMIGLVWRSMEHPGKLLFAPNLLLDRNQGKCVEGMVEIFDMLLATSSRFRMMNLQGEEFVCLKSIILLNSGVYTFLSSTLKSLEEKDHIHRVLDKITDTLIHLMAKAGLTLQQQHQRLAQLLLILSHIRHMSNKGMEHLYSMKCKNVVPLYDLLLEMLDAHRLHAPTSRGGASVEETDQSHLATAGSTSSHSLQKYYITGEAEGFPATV
Androgen receptor (Homo sapiens), sequence (P10275 whole entry, looked up): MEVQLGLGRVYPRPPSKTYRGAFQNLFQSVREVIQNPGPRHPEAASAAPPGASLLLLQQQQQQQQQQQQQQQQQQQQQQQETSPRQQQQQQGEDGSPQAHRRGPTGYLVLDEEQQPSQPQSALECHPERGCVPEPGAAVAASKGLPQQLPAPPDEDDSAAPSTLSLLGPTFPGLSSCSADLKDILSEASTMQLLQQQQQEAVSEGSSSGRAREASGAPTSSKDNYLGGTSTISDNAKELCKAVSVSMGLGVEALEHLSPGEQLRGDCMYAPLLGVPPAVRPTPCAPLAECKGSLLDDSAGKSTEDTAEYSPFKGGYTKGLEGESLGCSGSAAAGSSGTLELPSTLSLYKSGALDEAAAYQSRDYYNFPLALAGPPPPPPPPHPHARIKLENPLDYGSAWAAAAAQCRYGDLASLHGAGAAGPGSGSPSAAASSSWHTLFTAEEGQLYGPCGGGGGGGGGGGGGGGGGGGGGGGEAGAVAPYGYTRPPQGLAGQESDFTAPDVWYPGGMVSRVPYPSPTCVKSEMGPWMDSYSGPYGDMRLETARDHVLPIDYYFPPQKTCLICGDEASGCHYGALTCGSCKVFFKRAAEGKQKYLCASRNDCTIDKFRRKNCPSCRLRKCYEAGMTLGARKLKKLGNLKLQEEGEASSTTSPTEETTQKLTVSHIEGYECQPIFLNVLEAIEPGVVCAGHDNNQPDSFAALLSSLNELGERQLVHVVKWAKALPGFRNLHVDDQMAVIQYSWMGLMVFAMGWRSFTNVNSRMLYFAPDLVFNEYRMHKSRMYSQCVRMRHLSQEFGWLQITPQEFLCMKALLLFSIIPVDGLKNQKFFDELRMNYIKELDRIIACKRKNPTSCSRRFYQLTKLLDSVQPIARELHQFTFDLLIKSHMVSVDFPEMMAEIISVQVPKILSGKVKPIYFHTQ
Aryl hydrocarbon receptor (Homo sapiens), sequence (P35869 whole entry, looked up): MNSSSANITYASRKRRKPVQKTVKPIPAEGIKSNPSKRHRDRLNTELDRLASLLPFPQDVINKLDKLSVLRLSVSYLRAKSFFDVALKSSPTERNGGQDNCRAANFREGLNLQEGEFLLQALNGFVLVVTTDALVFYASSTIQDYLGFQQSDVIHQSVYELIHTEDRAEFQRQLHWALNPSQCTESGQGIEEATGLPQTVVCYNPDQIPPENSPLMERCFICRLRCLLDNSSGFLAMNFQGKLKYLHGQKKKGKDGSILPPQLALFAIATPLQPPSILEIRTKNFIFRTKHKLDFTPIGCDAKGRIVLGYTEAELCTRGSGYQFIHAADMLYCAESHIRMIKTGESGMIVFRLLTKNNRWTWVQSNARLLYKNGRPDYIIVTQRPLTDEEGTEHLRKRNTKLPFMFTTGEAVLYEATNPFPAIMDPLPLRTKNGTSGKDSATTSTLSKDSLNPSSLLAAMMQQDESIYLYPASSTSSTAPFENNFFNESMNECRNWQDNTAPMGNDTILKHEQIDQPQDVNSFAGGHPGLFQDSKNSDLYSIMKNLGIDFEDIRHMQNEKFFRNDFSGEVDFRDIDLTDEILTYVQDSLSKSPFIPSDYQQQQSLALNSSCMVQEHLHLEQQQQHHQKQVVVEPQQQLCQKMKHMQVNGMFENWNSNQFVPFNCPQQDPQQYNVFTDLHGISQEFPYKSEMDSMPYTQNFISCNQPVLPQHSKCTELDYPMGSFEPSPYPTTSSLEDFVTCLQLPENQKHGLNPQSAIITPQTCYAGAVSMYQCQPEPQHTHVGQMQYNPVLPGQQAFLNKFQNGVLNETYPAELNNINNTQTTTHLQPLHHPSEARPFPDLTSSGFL
Aromatase (Homo sapiens), sequence (P11511 whole entry, looked up): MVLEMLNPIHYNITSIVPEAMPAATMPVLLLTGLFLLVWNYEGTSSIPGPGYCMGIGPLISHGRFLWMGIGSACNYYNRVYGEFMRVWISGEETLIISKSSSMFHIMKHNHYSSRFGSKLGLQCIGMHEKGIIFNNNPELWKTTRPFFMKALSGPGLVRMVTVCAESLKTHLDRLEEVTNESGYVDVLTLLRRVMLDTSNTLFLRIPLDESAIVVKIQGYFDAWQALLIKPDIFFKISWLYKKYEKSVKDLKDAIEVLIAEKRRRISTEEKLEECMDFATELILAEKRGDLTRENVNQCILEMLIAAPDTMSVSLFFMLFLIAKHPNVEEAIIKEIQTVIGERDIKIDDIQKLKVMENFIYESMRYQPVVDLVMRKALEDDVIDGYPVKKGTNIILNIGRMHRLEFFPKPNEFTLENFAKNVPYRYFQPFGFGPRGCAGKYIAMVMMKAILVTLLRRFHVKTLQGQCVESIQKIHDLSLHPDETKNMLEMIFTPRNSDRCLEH
Nuclear receptor subfamily 1 group I member 2 (Rattus norvegicus), sequence (Q9R1A7 whole entry, looked up): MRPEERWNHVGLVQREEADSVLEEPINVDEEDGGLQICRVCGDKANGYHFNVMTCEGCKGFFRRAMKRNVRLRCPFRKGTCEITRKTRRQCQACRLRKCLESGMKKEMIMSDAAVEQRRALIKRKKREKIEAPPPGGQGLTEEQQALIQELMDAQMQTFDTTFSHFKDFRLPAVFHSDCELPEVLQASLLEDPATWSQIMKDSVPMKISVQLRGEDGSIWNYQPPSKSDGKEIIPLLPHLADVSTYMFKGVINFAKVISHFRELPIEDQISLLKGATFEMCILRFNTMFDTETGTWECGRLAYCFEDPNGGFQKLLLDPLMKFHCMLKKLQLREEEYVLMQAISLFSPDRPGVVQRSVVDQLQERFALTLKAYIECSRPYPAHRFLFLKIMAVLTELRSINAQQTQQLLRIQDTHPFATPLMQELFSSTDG

CCCCCN(C)CCC(O)(P(=O)(O)O)P(=O)(O)O
inactive: Potency [1] | Potency [2] | Potency [3] | Potency [4] | Potency [5] | Potency [6] | Potency [7] | Potency [8] | Potency [9] | Potency [10] | Potency [11] | Potency (Aromatase (Homo sapiens)) | Potency [12] | Potency [13] | Potency [14] | Potency [15] | Potency [16] | Potency [17] | Potency [18] | Potency [19] | Potency [20] | max activation [21] -1.96% | Potency [22] | Potency [23]
